Rab9 promoter act – activators of Rab9 promoter. Huh7 Rab9 promoter-luciferase reporter, luminescence, 24 h. Potency, µM (highest dose often 9.22 µM), inactives show at the top dose activation, negative = inhibition, usual class: activators. 320,000 tested, 2.8% active; further: % of control where 0% means no effect; nearly all actives have a fitted effect of over 60% in size
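Rab9 promoter-driven luciferase in stably transfected Huh7 cells; 1500 cells/well rested 2 h, exposed to compound in DMSO for 24 h at 37 °C, 5% CO2. Luminescence read 10 min after adding luciferase reagent at ambient temperature.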
SMN2 splice enh – increases expression of the SMN2 splice variant | HEK293 SMN2-luciferase splicing reporter, luminescence, 30-36 h | Potency, µM (highest dose often 46.1 µM), for inactives: at the highest dose activity change, positive = activation, actives largely listed as activators | 210,000 tested, 2.8% active; further: % of control where 0% means no effect; nearly all actives have a fitted effect of over 55% in size
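HEK293 cells carry an SMN2 […]–luciferase reporter in which exon 7 inclusion puts luciferase in frame. Cells were plated 10-12 h before compound addition, then incubated 30-36 h at 37C. ONE-Glo luminescence was read; sodium butyrate at 4.5 mM final served as control.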
ELG1 genotoxic – inducers of genotoxicity in HEK293T ELG1-luciferase cells. HEK293T ELG1-luciferase reporter, luminescence, 16 h. Potency, µM (top dose mostly 46 µM), without a hit: at the highest dose activity change, positive = activation, hits mostly activators. 330,000 tested, 1.3% active. AID 504466; further: % of control where 0% means no effect; nearly all actives have a fitted effect of over 60% in size
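DMSO vehicle served as control against compound-treated ELG1-luciferase HEK293T cells; exposure lasted 16 hr at 37 °C and 5% CO2, followed by ONE-Glo luminescence detection after 30 min.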
NPC1 promoter act – activates the NPC1 promoter; Huh7 NPC1 promoter luciferase reporter, 24 h; Potency, µM (doses to about 9.22 µM), for the others: at the top dose activation, usual class: activators; 320,000 tested, 2.4% active; further: % of control where 0% means no effect; nearly all actives have a fitted effect of over 60% in size
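Readout is luciferase luminescence, reflecting NPC1 promoter activation in stably transfected Huh7 cells after 24 h compound exposure at 37 °C in reduced-serum medium with 10% FBS.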
FLuc counter – counter-screen for miR-21 project: firefly luciferase inhibitors or activators; purified FLuc, Km substrates, luminescence inhibition; Potency, µM (highest dose often 57.5 µM), for the others: top-dose activity change, negative = inhibition, hits mostly inhibitors; 360,000 tested, 6.9% active;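 further: plate controls were vehicle for no effect and reference inhibitor for full effect; nearly all actives have a fitted effect of over 55% in size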
Target sequence (P08659 whole entry, looked up): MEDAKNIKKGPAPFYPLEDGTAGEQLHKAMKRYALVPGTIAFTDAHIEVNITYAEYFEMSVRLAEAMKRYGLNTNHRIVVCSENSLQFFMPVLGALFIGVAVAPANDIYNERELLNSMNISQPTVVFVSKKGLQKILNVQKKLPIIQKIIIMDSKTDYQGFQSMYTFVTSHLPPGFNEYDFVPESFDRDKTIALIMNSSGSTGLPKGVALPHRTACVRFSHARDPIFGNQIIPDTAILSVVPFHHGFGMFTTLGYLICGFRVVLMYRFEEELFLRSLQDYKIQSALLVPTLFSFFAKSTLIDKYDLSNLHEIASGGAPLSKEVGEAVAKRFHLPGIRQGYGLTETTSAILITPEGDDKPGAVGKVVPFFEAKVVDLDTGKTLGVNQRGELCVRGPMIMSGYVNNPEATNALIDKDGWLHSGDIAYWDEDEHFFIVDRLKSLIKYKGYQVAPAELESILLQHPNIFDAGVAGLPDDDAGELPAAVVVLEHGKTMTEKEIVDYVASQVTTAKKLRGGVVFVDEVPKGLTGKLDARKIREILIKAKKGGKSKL
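Purified P. pyralis luciferase (10nM final) with 10uM D-luciferin and 10uM ATP (Km levels) in 50mM Tris acetate pH 7.5, 10mM Mg acetate, 0.01% Tween-20, 0.05% BSA; qHTS 6-point titration, ~60 µM downward; luminescence read.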
Starred values were filed as active, the others as inactive; [ ] = another dose, or the depositor's remark. An excerpt weighted towards active compounds, which were near 7.4% of everything screened. The call rests on the fitted dose curve; in most records, active means well fitted curve in the direction sought with a large enough effect; inconclusive means small, poorly fitted or top-dose-only effect, or another doubt; inactive means no such curve, though single readings can be large; an effect the other way counts as inactive or inconclusive. Potency means the concentration at half of the fitted maximal effect.

Results for C[C@@]12CC[C@H]3[C@H](CCC4=CC(=O)CC[C@H]43)[C@H]1CC[C@H]2OC1(O)C(=O)c2ccccc2C1=O ?
SMN2 splice enh: 5.9%[9.22 µM]

Results for CC(C)(C)c1ccc(O)c(C[N+](C)(C)C)c1 ?
SMN2 splice enh: 1.4%[9.22 µM]

What do the screens show for `CCN=C=NCCCN(C)C`?
SMN2 splice enh: -11.1%[9.22 µM]

Results for CCOC(=O)CC(SP(=O)(OC)OC)C(=O)OCC (centres undefined) ?
SMN2 splice enh: -3.6%

How did C=CCc1ccc(OC(=O)NC2CCCCC2)c(OC)c1 do in these assays?
Rab9 promoter act: 3.55µM*; ELG1 genotoxic: inconclusive; NPC1 promoter act: inconclusive; FLuc counter: 10.7µM*

What do the screens show for `CCN(CC)c1ccc(/C=C2/C(=O)NC(=O)N(CC3CCCO3)C2=O)cc1` (centres undefined)?
Rab9 promoter act: 8.0%; SMN2 splice enh: -6.2%; ELG1 genotoxic: 7.1%; NPC1 promoter act: -0.3%; FLuc counter: 16.9µM*

How did O=C(O)CCn1cc(C=C2C(=O)NC(=O)NC2=O)c(-c2ccc(Br)cc2)n1 do in these assays?
Rab9 promoter act: 5.1%; SMN2 splice enh: 13.4%; ELG1 genotoxic: 1.5%; NPC1 promoter act: 0.3%; FLuc counter: -11.3%

How did O=c1[nH]c(=O)n(CC2CCCO2)c(O)c1/C=C1\C=Nc2ccccc21 (centres undefined) do in these assays?
Rab9 promoter act: 0.5%; SMN2 splice enh: 11.1%; ELG1 genotoxic: 0.4%; NPC1 promoter act: 0.9%; FLuc counter: 16.9µM*

What do the screens show for `COc1ccc(/C=N/N=C(/N)N[N+](=O)[O-])c(OC)c1`?
Rab9 promoter act: 8.7%; SMN2 splice enh: -4.6%; ELG1 genotoxic: 13.2%; NPC1 promoter act: 8.4%; FLuc counter: inconclusive

Results for O=c1c(O)c(-c2ccc(O)c(O)c2)oc2cc(O)cc(O)c12 ?
Rab9 promoter act: -13.9%[46.1 µM]; SMN2 splice enh: -19.6%; ELG1 genotoxic: 13.0%; NPC1 promoter act: 3.1%[46.1 µM]; FLuc counter: inconclusive

How did C[C@@H](O)CN(CCN(C[C@@H](C)O)C[C@@H](C)O)C[C@@H](C)O.O=[N+]([O-])O.[Cu] do in these assays?
SMN2 splice enh: -14.0%[9.22 µM]

How did CC(C)(C)n1cc(C(=O)c2ccc3ccccc3c2O)cn1 do in these assays?
Rab9 promoter act: 0.562µM*; SMN2 splice enh: -71.9%; ELG1 genotoxic: inconclusive; NPC1 promoter act: 0.447µM*; FLuc counter: 0.675µM*

Results for O=C(O)CCn1cc(C=C2C(=O)NC(=S)NC2=O)c(-c2cccc(Cl)c2)n1 ?
Rab9 promoter act: 1.9%; ELG1 genotoxic: 2.6%; NPC1 promoter act: -4.1%; FLuc counter: 21.3µM*

Results for C=CCc1ccc(OCCn2nnc3ccccc32)c(OC)c1 ?
Rab9 promoter act: 3.98µM*; ELG1 genotoxic: 16.4µM*; NPC1 promoter act: 2.82µM*; FLuc counter: 10.7µM*

Results for O=c1[nH]c(=O)n(Cc2ccccc2)c(O)c1/C=C1\C=Nc2ccccc21 ?
Rab9 promoter act: -0.6%; SMN2 splice enh: 11.8%; ELG1 genotoxic: 4.4%; NPC1 promoter act: 2.1%; FLuc counter: -6.9%

Results for O=c1c2ccccc2nc(/C=C/c2ccccc2)n1-c1ccc(O)cc1 ?
Rab9 promoter act: -1.3%; ELG1 genotoxic: -9.9%; NPC1 promoter act: -0.9%; FLuc counter: -1.5%

How did Cc1ccc(-c2nc3ccccc3c(=O)n2-c2ccc(O)cc2)cc1 do in these assays?
Rab9 promoter act: -3.7%; SMN2 splice enh: -27.7%; ELG1 genotoxic: -10.1%; NPC1 promoter act: -7.6%; FLuc counter: 0.4%

How did CCC(Oc1cc(Cl)ccc1Cl)C(=O)N1CCC2(CC1)OCCO2 (centres undefined) do in these assays?
Rab9 promoter act: 1.78µM*; ELG1 genotoxic: inconclusive; NPC1 promoter act: 0.891µM*; FLuc counter: 10.7µM*

What do the screens show for `CC(Cc1ccccc1)NC(=O)NC(C)Cc1ccccc1` (centres undefined)?
Rab9 promoter act: 2.82µM*; ELG1 genotoxic: 11.6µM*; NPC1 promoter act: inconclusive; FLuc counter: 13.5µM*

How did CCC(=O)Oc1ccc(C(=O)Nc2cccc(C(=O)c3ccccc3)c2)cc1 do in these assays?
Rab9 promoter act: 1.5%; SMN2 splice enh: -24.9%; ELG1 genotoxic: -8.8%; NPC1 promoter act: 2.8%; FLuc counter: 16.9µM*

How did O=C1NC(=S)NC(=O)C12C(c1ccc(F)cc1)NC(=S)NC2c1ccc(F)cc1 (centres undefined) do in these assays?
Rab9 promoter act: 0.7%; SMN2 splice enh: 1.58µM*; ELG1 genotoxic: -0.4%; NPC1 promoter act: -3.4%; FLuc counter: 1.3%

Screening results (PubChem)
